The list is not random: actives were taken first. Their share in the collection is about 4.1%.
ssDAF-12 act: activators of S. stercoralis DAF-12 nuclear receptor | activation, % at 6.8 µM | HEK293 ssDAF-12/GRIP1 lit1-tk-luc reporter, luminescence; % of 3 µM dafachronic acid response | 1% of 370,000 active;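 active = activation above the mean over all tested compounds plus 3 SD, cut at about 0.9% in these data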;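 also: 0% = DMSO-only wells and 100% = 3 µM delta7-dafachronic acid wells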
DAX1 inh-1: DAX1 (NR0B1) inhibition, primary screen. HEK293T StAR-luciferase reporter, SF-1/DAX-1 repression relief. inhibition, % at 6.8 µM. 1.1% of 370,000 active;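 active = inhibition above the mean over all tested compounds plus 3 SD, cut at about 3.6% in these data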;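 also: 0% = DAX-1 cells with DMSO and 100% = cells lacking DAX-1 with DMSO; higher inhibition means more luminescence from relief of DAX-1 repression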
DAX1 inh-2: NR0B1 (DAX1) inhibition | P51843 | HEK293 Gal4-DAX1 luciferase reporter, luminescence | inhibition, % at 6.75 µM | 0.99% of 340,000 active | AID 504766;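 active = inhibition above the mean over all tested compounds plus 3 SD, cut at about 4.2% in these data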;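 also: 0% = DAX1-transfected cells with DMSO and 100% = empty-vector control cells with DMSO; inhibition shows as a rise in luminescence from relieved DAX1 repression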
Target sequence (P51843 207-470 limits assumed): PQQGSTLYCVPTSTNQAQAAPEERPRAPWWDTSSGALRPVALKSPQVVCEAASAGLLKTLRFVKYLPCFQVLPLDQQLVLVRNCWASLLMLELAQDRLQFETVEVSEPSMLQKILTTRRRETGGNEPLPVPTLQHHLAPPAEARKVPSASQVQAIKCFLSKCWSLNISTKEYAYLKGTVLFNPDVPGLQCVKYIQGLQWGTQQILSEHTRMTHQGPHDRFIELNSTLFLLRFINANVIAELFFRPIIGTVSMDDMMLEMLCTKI
hgDAF12 agonist: activates the H. glycines DAF-12 receptor ligand-binding domain; HEK293 GAL4-hgDAF12 UAS-luciferase reporter, agonist luminescence; normalized to butyrate control; 1.8% of 370,000 active; activation, % at 6.8 µM;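 active = activation above a cutoff set at the mean of all screened compounds plus 3 SD, cut at about 10% in these data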;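 also: 0% = DMSO wells and 100% = sodium butyrate wells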
hcDAF-12 act: activators of H. contortus DAF-12 nuclear receptor; HEK293 hcDAF-12 lit1-tk-luc reporter, luminescence; 0% DMSO, 100% Δ7-dafachronic acid; AID 652067; activation, % at 6.8 µM; 1.4% of 370,000 active;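 active = activation above the mean of all tested compounds plus 3 SD, cut at about 5.5% in these data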;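 also: 100% = response to 3 µM Δ7-dafachronic acid high control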
* = called active by the depositor; / = no result shown.

SMILES	ssDAF-12 act	DAX1 inh-1	DAX1 inh-2	hgDAF12 agonist	hcDAF-12 act
O=C(NCC(=O)N(CC1CCCO1)C(C(=O)NC1CCCCC1)c1cccnc1)c1cccs1 (centres undefined)	-1.5	-0.2	5.0*	-1.4	-1.7
CCOC(=O)c1nn(-c2ccc(C)c(C)c2)cc1O	-0.7	2.6	2.2	12.9*	4.7
Cc1ccc(OCCn2nnc3ccccc32)cc1C	-0.8	1.1	0.6	12.6*	3.0
CC1=Cc2ccccc2C(C#N)N1C(=O)c1ccccc1 (centres undefined)	-1.3	0.4	1.1	1.2	-0.2
Cc1occc1-c1nnc(SCC(=O)N2CCN(c3ncccn3)CC2)n1-c1ccccc1	-1.3	-1.2	/	-1.9	-1.6
O=C(NCc1ccc(C(=O)NCC2CCCO2)cc1)c1cccc(Br)c1 (centres undefined)	-0.8	-0.4	/	-0.7	-1.4
O=C(Nc1ccc2c(c1)OCCO2)c1ccc(Cl)c([N+](=O)[O-])c1	-1.2	1.4	3.5	12.6*	2.8
COC(=O)c1cc(-c2ccc(C(C)=O)cc2)c(=O)n2c1CCC2	-1.4	0.1	/	4.1	1.8
COC(=O)[C@]12C[C@H](CC(=O)NCc3ccc(OC)c(OC)c3)C(=O)N(Cc3ccc(Cl)cc3Cl)C1=C[C@H](C1CCCC1)O[C@@H]2C	-1.4	-2.0	/	1.5	-1.3
O=C(NCc1ccccc1)c1nc2ccccc2s1	-2.1	-1.0	0.7	1.7	0.9
COc1cccc(NC(=O)COC(=O)c2c(F)cccc2Cl)c1	-0.5	0.6	4.4*	6.1	1.2
Cc1ccnc(NC(=O)c2ccc3[nH]c(=O)c(=O)[nH]c3c2)c1	3.3*	-0.2	-0.4	2.0	0.8
Cc1cc(NC(=O)CSc2nc(N)c(NC(=O)c3ccco3)c(=O)[nH]2)no1	-1.4	-0.5	7.5*	-2.6	-1.6
O=c1ccnc2n1COCS2	-0.6	1.6	6.1*	0.2	-0.5
CC1NC(=O)c2cc3ccccc3cc2-n2c1nc1cc(F)ccc1c2=O (centres undefined)	1.8*	-0.3	-0.2	0.6	4.3
CCOc1cc2c3c(c1)C1(Nc4ccccc4S1)C(=O)N3C(C)(C)CC2C (centres undefined)	0.1	0.1	0.1	0.0	2.5
O=S(=O)(Nc1nc2ccccc2nc1N1CCc2ccccc2C1)c1ccc(Br)cc1	2.4*	5.8*	-1.0	16.2*	22.0*
O=C(CCN1C(=O)/C(=C\c2cccc(Br)c2)SC1=S)NCCCN1CCOCC1	-0.6	0.5	0.7	0.6	6.0*
O=S(=O)(N1CCCCC1)n1c(Cc2ccccc2)nc2ccccc21	1.9*	-0.5	-0.1	-1.3	-1.5
CCn1cc(/C=C/C(=O)c2ccc(O)cc2)c(C)n1	0.0	3.2	12.7*	14.8*	4.7
Cc1ccc(-c2nc3ccc(Cl)cn3c2CC(C)(C)C)cc1	-0.7	0.7	-0.2	3.0	-0.2
Cn1c2c(c(=O)n(C)c1=O)NC1(N2)C(=O)Nc2ccccc21 (centres undefined)	0.9*	-0.2	-0.2	3.6	5.1
CCOC(=O)C1CSCCS(=O)(=O)N1Cc1ccccc1F (centres undefined)	-0.8	0.3	/	-1.6	0.3
CCn1c(SCC(=O)c2c[nH]c3ccccc23)nc2cc(S(=O)(=O)N3CCOCC3)ccc21	-0.6	0.2	1.9	-1.1	5.6*
CCCCNC(=O)C1CCCN1C(=O)Nc1ccc2c(c1)OCO2 (centres undefined)	-0.7	1.7	/	8.4	2.4
SMILES	ssDAF-12 act	DAX1 inh-1	DAX1 inh-2	hgDAF12 agonist	hcDAF-12 act
Cc1cccc(Nc2ccc([N+](=O)[O-])cc2C(=O)O)c1	-0.3	0.6	1.2	1.2	-1.2
Cc1ccc(C(=O)n2ccc3ccc(-c4ccc5ccn(Cc6ccc(C#N)cc6)c5c4)cc32)cc1	-0.6	-1.0	/	0.3	1.4
Cc1c(C(=O)N2CCN(C)CC2)oc2c1C(=O)CC(C)(C)C2	-1.6	0.6	-0.6	-1.9	-0.9
O=C(Cc1c[nH]c2ccccc12)Nc1ccc(Nc2cccnc2)c(-c2ccc(-c3ccccc3)cc2F)c1	-0.1	-1.9	/	-1.2	5.7*
CC1(C)CC(=O)/C(=N/Nc2ccc(Cl)cc2)CO1	-0.8	3.3	4.5*	11.0*	1.2
CCCCCCCCNc1nc(Cl)nc(NCc2ccco2)n1	-1.5	0.3	-0.1	-0.5	3.9
COc1ccc(C(=O)Nc2ccccc2C(=O)Nc2ccccc2C(=O)O)cc1	-0.5	0.3	1.9	0.4	-0.8
C#CCNC(=O)C[C@H]1C[C@@]2(C(=O)OC)C(=C[C@H](C3CCCC3)O[C@@H]2C)N(Cc2cccc3ccccc23)C1=O	-0.7	-0.8	/	0.0	-0.4

High-throughput results deposited in PubChem BioAssay by The Scripps Research Institute Molecular Screening Center.
